Laboratory results from PubChem BioAssay (NCI).
Several values for one entry are separate records, joined by “and”; a condition that tells them apart may be missing. Equal entries are not always repeated. Compounds without any hit were thinned out: in the full panel of roughly 83,000, 20% have a hit.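 Cell lines were cultured in 96-well plates, exposed to a single compound concentration, and assessed for percent growth 48 hours later.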 Activity calls are given as the source filed them. Rule for the calls: active = growth percent below 10; inactive = the rest.

System: MDA-MB-468 breast
Test: NCI-60 one-dose screen, 48 h (100 = growth as untreated, 0 = no growth, -100 = all killed)
Settings: 10 µM unless noted

SMILES	growth
COc1cccc(N2CCN(c3ncnc4cc[nH]c34)CC2)c1	18.8% (inactive)
Cn1cc(C(=O)c2nc(-c3cn(C)c4ccc(F)cc34)no2)c2cc(F)ccc21	94.1% (inactive)
NS(=O)(=O)c1ccc(-n2nc(C(=O)N/N=C\c3ccc(F)cc3)cc2-c2ccc(Cl)cc2)cc1	112% (inactive)
O=[N+]([O-])C1=C(c2ccccc2)SC=C(c2ccccc2)S1	72.7% (inactive)
C[n+]1c(/C=C/c2ccc([N+](=O)[O-])cc2)ccc2ccccc21	52.5% (inactive)
Cc1nc(O)cc(=O)[nH]1	113% (inactive)
COc1ccc(C2CC(=O)c3c(O)c(OC)c(OC)c(OC)c3O2)cc1O (centres undefined)	8.92% (active)
Oc1[nH]c2ccc(Cl)cc2c1/C=c1/ccc2c(c1)N=C(c1ccc(C(F)(F)F)cc1)N=2	52.5% (inactive)
CC(=O)O[C@]1(C(C)=O)CCC2C3C[C@H](C)C4=CC(=O)CC[C@]4(C)C3CC[C@@]21C (some centres undefined)	86.4% (inactive)
COc1ccc(Cn2cc3c(c2-c2ccccc2)CCCc2cnoc2-3)cc1	47.7% (inactive)
N#Cc1ccc(Oc2ccc3ccc(=O)oc3c2)cc1	93.4% (inactive)
COc1ccc(-c2cc(-c3cc(OC)c(OC)c(OC)c3)c(C#N)c(=O)n2CCCCC(=O)NO)cc1	72.3% (inactive)
Cc1c(CC(=O)Nc2ccccc2)nnn1-c1ccccc1	117% (inactive)
COc1ccc(/C=C/c2nc(Nc3ccc(Cl)cc3)c3ccccc3n2)cc1	28.1% (inactive)
CC1=C2[C@@H](CC1)[C@]1(C)O[C@@](C3CCNCC3)(C[C@H]1OC(=O)CO)[C@H]2OC(=O)/C=C/c1ccccc1	75.3% (inactive)
NC(=S)N/N=C1\c2ccccc2-c2c(F)c(F)c(F)c(F)c21	25.8% (inactive)
CC(=O)Nc1nc(C)c(C(=O)NNC=O)s1	116% (inactive)
CC1=NC(c2ccc(Cl)cc2)C2=C(N1)/C(=C/c1ccc(Cl)cc1)CCC2 (centres undefined)	75.8% (inactive)
O=C1/C(=C/c2cccc(F)c2)Cc2ccccc21	107% (inactive)
CC(C)CN1CC(C(=O)Nc2ccc3c(c2)-c2ccccc2C3)CC1=O (centres undefined)	60.5% [50 µM] (inactive)

SMILES	growth
COc1ccc(CNCCCN2C(=O)c3ccc4c5c(ccc(c35)C2=O)C(=O)N(CCCNCCCCNCCCN)C4=O)c(OC)c1OC	-85.6% (active)
CN(C)c1ccc(N=Nc2ccc3ccccc3c2)cc1	5.06% (active)
O=C(C[n+]1cccc2ccccc21)c1ccc(O)c(O)c1	16.1% (inactive)
Cc1nnc2c3nnc(-c4ccc(Cl)cc4)n3c3ccccc3n12	100% (inactive)
Cc1c(C(N)=O)sc2ncn(CC(=O)Nc3ccc(Cl)cc3)c(=O)c12	92.1% (inactive)
CC(O)Cc1c[nH]c(=O)[nH]c1=O (centres undefined)	121% (inactive)
C=C1C(=O)O[C@H]2[C@H]1CC/C(COC(=O)c1cccnc1N)=C\CC[C@@]1(C)O[C@@H]21	14.8% (inactive)
O=C(/C=C/c1ccccc1)c1ccc(O)c(CN2CCN(c3cc4c(cc3F)c(=O)c(C(=O)O)cn4C3CC3)CC2)c1	3.64% (active)
O=C(/C=C/c1ccccc1)c1ccc(-n2cc(CN3CCN(c4cc5c(cc4F)c(=O)c(C(=O)O)cn5C4CC4)CC3)nn2)cc1	66% (inactive)
NS(=O)(=O)c1ccc(NC(=O)/C(=C\c2ccc(Cl)cc2Cl)NC(=O)c2ccccc2)cc1	110% (inactive)
C(=N\OCCc1ccccc1)/c1ccccn1	112% (inactive) and 107% (inactive)
CN1Cc2c(cc(CN3CCCCC3)n2C)C(c2ccc(Br)cc2)C1 (centres undefined)	56.2% (inactive)
COc1cc2oc(-c3cccc(NC(=O)c4cccc([N+](=O)[O-])c4)c3)cc(=O)c2c(OC)c1OC	-1.02% (active)
CCn1cc(C(=O)O)c(=O)c2cc(F)c(N3CCN(CC(=O)Nc4ccc(S(=O)(=O)Nc5nccc(C)n5)cc4)C(C)C3)c(F)c21 (centres undefined)	96.4% (inactive)
CCN1CCC2(CC1)NC(=O)c1c(c3ccc(Cl)c(Cl)c3n1C)C2C#N (centres undefined)	-16.3% (active)
CCC1=Cc2c(OC)cccc2OC12C=Cc1c(OC)cccc1O2 (centres undefined)	54% (inactive)
CSc1nc2[nH]ncc2c(=O)[nH]1	92.6% (inactive)
COC(=O)c1cccc(NC2=C(Cl)C(=O)C(C)=C(C)C2=O)c1	-62% (active)
CC(C)[C@@]12C[C@@H](OC(=O)[C@H]3CO3)[C@@](C)(O1)[C@@H]1CC[C@@H](C)[C@H]1[C@@H]2OC(=O)/C=C/c1ccccc1	85.8% (inactive)
